Source: PubChem
Shown are actives, neighbours in structure and some others; about 21% of the full set was active somewhere.
Pf growth 48h: P. falciparum growth inhibition at 48 hours (one generation); 310,000 tested, 5.9% active; AID 504832; P. falciparum luciferase growth in erythrocytes, 48 h; Potency, µM (titrated, usually from 28.7 µM), for inactives: at the highest dose activity change, negative = inhibition, actives largely listed as inhibitors; note: potency is the fitted concentration of half-maximal effect; % is set by controls: 0 for no effect and ±100 for the full control effect
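Luciferase-expressing P. falciparum in infected erythrocytes (2% hematocrit, 0.1% parasitemia final) in RPMI 1640/0.5% Albumax were exposed to compound for 48 hours at 37 C, 5% CO2; growth read as luminescence.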
Shiga inhibitor: blocks Shiga toxin action in Vero cells; Vero cells, Shiga toxin protein synthesis inhibition reporter; inhibition, % at 38.7 µM; 290,000 tested, 9.2% active; in the data active = inhibition mostly above about 28%, no sharp cut-off; inactive = mostly below about 43%; note: 0% is about no effect
CHX counter: counter-screen for Shiga toxin inhibitors: cycloheximide protein synthesis inhibition; cell reporter, cycloheximide protein synthesis inhibition counterscreen; max response, %; AID 2314; 300,000 tested, 12% active; in the data active = max response mostly above about 13%, no sharp cut-off; inactive = mostly below about 14%; note: read at 38.3 µM for the half of the compounds with a filed dose; 0% is about no effect
Pf growth 96h: P. falciparum growth inhibition at 96 hours; P. falciparum luciferase reporter growth, 96 h; Potency, µM (doses to about 28.7 µM), without a hit: at the highest dose activity change, negative = inhibition, actives largely listed as inhibitors; 320,000 tested, 6.9% active; AID 504834; note: potency is the fitted concentration of half-maximal effect; % is set by controls: 0 for no effect and ±100 for the full control effect
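Plates of compound plus infected erythrocytes (2% hematocrit, 0.05% parasitemia final) incubate 96 hours, 37 C, 5% CO2. Detection reagent added; reduced luminescence from the parasites' luciferase reporter flags inhibition.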
* hit, by the source's call; ? = inconclusive; nt = no result given. Unless noted, calls come from the whole dose curve; as a rule, active = well fitted inhibition curve with a large enough effect; inconclusive = small, poorly fitted or top-dose-only effect, or another doubt; inactive = no such curve, though single readings can be large or run the other way.

SMILES	Pf growth 48h	Shiga inhibitor	CHX counter	Pf growth 96h
CN(C)C=Nc1ccc(Cl)c(Cl)c1	24.5%	-8.1	-0.7	0.0%
CC1Cc2cc(S(=O)(=O)N3CCC(C(=O)N(C)Cc4ccccc4)CC3)ccc2N1C(=O)C1CC1 (configuration not stated)	13.1µM*	-3.8	14.8	10.4µM*
CC(C)CCOc1ccc(C2(C)NC(=O)NC2=O)cc1 (configuration not stated)	?	nt	9.0	?
Cc1ccnc(NC(=O)c2ccccc2NC(=O)C(C)(C)C)c1	?	-2.1	0.4	?
CCOC(=O)c1ccccc1NC(=O)CSC(C)C(=O)Nc1cc(C)on1 (configuration not stated)	17.2%	nt	nt	-24.3%
CC(C)(C)c1ccc(Cn2nnc3c(=O)[nH]c(C4CCCN(C(=O)Cc5cccs5)C4)nc32)cc1 (configuration not stated)	?	41.5	-3.3	5.22µM*
Clc1ccc(CNc2ccccc2NCc2ccc(Cl)nc2)cn1	?	-6.8	15.4	38.1%
CCS(=O)(=O)c1ccc(OC)c(N=Nc2ccc(O)c3ncccc23)c1	?	6.7	4.0	?
Clc1ccc(CN2CCN(c3ncnc4scc(-c5cccs5)c34)CC2)cc1	nt	-14.4	-2.7	13.1µM*
O=C1C=C(c2ccc(-c3ccccc3)cc2)C[C@@H](c2ccc(Cl)cc2)C1	?	nt	nt	20.7%
COc1ccc(CNC(=O)C2COc3ccccc3O2)cc1 (configuration not stated)	74.1%	38.5*	28.5*	-0.2%
Cc1cc(NCc2ccc3c(c2)OCO3)n2nc(C)nc2n1	-4.2%	16.3	-1.6	0.37µM*
N#CCSc1nc2sc3c(c2c(=O)n1C1CCCCC1)CCCC3	?	-20.3	-1.6	-7.0%
O=C(Nc1ccc(F)cc1)Nc1ccc2ccccc2n1	64.3%	25.5	9.2	56.6%
CC(Oc1ccccc1)C(=O)Nc1nnc(S(=O)(=O)N(C)c2ccccc2)s1 (configuration not stated)	-6.8%	10.8	-0.7	3.9%
CCN(CCCNC(=O)CNC(=O)c1nn(-c2ccc(OC)cc2OC)c(=O)c2ccccc12)c1cccc(C)c1	?	22.6	-3.2	10.5%
Cc1cc2cc3c(cc2nc1SCC(=O)N1CCN(C(=O)c2ccco2)CC1)OCO3	13.1µM*	-5.5	-2.8	?
O=C(c1ccc(COc2ccccc2Cl)o1)N1CCCC1	-3.7%	24.0	15.5*	?
Cc1ccc(C(=O)OCC(=O)NCc2cccs2)cc1C	39.9%	11.3	14.2*	30.4%
COc1cccc(OCc2cc(C3Nc4ccccc4C(=O)N3Cc3ccco3)ccc2OC)c1 (configuration not stated)	8.28µM*	14.1	8.0	-7.1%
O=C(Nc1cnccn1)Nc1ccc(Cl)cc1Cl	21.0%	75.6*	28.6*	41.8%
O=C(C[n+]1cc(-c2ccccc2)n2c1CCC2)Nc1nc(-c2ccc(F)cc2)cs1	?	-4.3	-4.6	10.4µM*
Cc1cccc(C)c1NC(=O)N1CCN(c2nc3ccccc3s2)CC1	-12.2%	24.2	1.0	nt
CCN(CC)CCC(C)OC(c1ccccc1)c1ccccc1 (configuration not stated)	-18.3%	53.5*	21.8*	-82.8%
CCC(C)(C)NC(=O)c1ccc2c(c1)N(CC(=O)NC1CCCC1)C(=O)C(C)(C)O2	0.5%	-6.3	-4.6	6.57µM*
SMILES	Pf growth 48h	Shiga inhibitor	CHX counter	Pf growth 96h
COc1ccc(CNC(=O)CN2CCN(c3ccc(F)cc3)CC2)cc1	17.9%	-2.4	-2.9	17.2%
Cc1ccsc1CNC1CCCCC1	?	nt	4.8	?
COc1ccc(C([O-])=Nc2ccc[n+](-c3nc4ccccc4nc3NS(=O)(=O)c3ccccc3)c2)cc1	2.62µM*	10.6	-0.6	13.1µM*
CCCCc1noc2c1/C(=N\O)CC(c1ccccc1)C2 (configuration not stated)	?	17.9	22.2*	?
COc1ccc(C(=O)ON=C2CCN(c3ccc([N+](=O)[O-])cc3)CC2)cc1	-6.1%	-20.0	-2.3	?
CCOc1ccccc1NC(=O)C(NCC1(N2CCCCC2)CCCCC1)c1ccccc1 (configuration not stated)	?	-5.5	-2.3	3.7µM*
COC(c1ccc(Cl)cc1)(c1ccc(Cl)cc1)C(Oc1nc(C)cc(C)n1)C(=O)O (configuration not stated)	41.2%	-3.7	-2.9	-27.0%
COC(=O)c1sc2nc(CN3CCOCC3)nc(N3CCOCC3)c2c1C	10.4µM*	17.3	-4.0	22.2%
O=c1oc(-c2ccco2)nc2ccccc12	12.2%	-10.4	9.7	nt
COC(=O)C1=C(O)/C(=C\c2sccc2C)N=C1C	-21.8%	17.1	27.5*	26.6%
CC1CCN(C(=O)c2cc3c(=O)n4ccccc4nc3s2)CC1	38.9%	83.4*	26.2	?
CCN1/C(=C2\C(=O)N(C)C(=S)N2C)C=Cc2cc(OC)ccc21	14.7µM*	-17.0	-2.2	0.0%
